Of roughly 7,900 targets only a part is listed; those with a hit were picked by preference. About 0.6% of all pairs of compound and target were hits.
Tests used:
Assay in all cases: log2 fold change, soluble protein after heating vs DMSO (PISA); higher = thermal stabilisation; K562 cells, 10 uM, 30 min; active = over 0.2 and 3.5 SD of the protein, either way, in both replicates (recomputed)
[1] = compound: C1=CC=C(C=C1)[C@H](COC2=CC3=C(C=C2)NC(=O)N3)NC(=O)C4=CC=CN(C4=O)CC5=CC(=C(C=C5)F)F
Summary of the method: (§1)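 Soluble protein was defined as the supernatant after 21,000xg for 90 min. It came from K562 cells at 2×10^6 cells/mL given 10 μM compound for 30 min, heated in aliquots for 3 min across 48°C-58°C, pooled, and extracted in PBS with 0.5% NP-40 at 4°C, and was quantified by TMTpro 16plex LC-MS/MS with equalised channel sums. Thermal stability against control samples, from duplicates, is reported as log2 fold change.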

[2] = compound: CC1=C(SC2=C1C(=N[C@H](C3=NN=C(N32)C)CC(=O)N)C4=CC=C(C=C4)Cl)C
Summary of the method: as §1

[3] = compound: CC1=C2C(=CC=C1)N=C(N(C2=O)C3=CC=CC=C3C)CN4C=NC5=C(N=CN=C54)N
Summary of the method: as §1

[4] = compound: Cc1sc2c(c1C)C(c1ccc(Cl)cc1)=N[C@@H](CC(=O)OC(C)(C)C)c1nnc(C)n1-2
Summary of the method: as §1

[5] = compound: c1ccc([C@@H]2C[C@H]2NC2CCNCC2)cc1
Summary of the method: as §1

Measured: log2 fold change

TRIM4 (UniProt Q9C037)
inactive: [1] -0.049 | [2] -0.014 | [3] 0.254 | [4] -0.04 | [5] -0.038

UBE4A isoform 2 (UniProt Q14139)
Chain of UniProt Q14139 (Q14139 whole entry, looked up): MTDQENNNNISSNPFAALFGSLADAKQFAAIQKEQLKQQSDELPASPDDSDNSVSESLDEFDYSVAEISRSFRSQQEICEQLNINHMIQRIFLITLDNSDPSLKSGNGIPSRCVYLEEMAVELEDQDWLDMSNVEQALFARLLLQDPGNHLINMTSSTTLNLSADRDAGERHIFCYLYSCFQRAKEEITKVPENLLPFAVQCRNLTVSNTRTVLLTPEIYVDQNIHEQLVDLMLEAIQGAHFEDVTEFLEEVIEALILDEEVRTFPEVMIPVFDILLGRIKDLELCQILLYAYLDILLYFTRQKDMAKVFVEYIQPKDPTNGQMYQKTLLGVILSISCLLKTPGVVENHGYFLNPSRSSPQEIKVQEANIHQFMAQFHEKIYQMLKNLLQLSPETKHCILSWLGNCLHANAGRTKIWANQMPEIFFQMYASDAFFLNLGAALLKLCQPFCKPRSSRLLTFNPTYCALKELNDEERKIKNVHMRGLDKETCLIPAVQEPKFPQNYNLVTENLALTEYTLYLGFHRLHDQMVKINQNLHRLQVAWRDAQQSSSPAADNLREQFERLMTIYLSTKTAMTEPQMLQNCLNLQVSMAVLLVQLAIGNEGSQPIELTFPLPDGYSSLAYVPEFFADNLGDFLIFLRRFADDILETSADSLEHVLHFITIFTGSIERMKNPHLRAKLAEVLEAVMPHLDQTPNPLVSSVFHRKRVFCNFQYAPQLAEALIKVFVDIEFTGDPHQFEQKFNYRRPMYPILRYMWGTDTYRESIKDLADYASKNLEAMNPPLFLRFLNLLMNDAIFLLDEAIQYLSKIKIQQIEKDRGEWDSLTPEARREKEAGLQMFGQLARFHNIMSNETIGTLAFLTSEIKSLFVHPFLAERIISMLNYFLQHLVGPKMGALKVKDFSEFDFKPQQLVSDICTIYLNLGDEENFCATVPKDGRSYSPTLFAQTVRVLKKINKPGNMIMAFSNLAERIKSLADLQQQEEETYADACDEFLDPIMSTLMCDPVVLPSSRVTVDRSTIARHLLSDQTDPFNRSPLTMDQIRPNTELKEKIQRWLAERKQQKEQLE
inactive: [1] -0.051 | [2] -0.067 | [3] 0.013 | [4] 0.013 | [5] 0.081

WDR37 isoform 2 (UniProt Q9Y2I8)
Chain of UniProt Q9Y2I8 (Q9Y2I8 whole entry, looked up): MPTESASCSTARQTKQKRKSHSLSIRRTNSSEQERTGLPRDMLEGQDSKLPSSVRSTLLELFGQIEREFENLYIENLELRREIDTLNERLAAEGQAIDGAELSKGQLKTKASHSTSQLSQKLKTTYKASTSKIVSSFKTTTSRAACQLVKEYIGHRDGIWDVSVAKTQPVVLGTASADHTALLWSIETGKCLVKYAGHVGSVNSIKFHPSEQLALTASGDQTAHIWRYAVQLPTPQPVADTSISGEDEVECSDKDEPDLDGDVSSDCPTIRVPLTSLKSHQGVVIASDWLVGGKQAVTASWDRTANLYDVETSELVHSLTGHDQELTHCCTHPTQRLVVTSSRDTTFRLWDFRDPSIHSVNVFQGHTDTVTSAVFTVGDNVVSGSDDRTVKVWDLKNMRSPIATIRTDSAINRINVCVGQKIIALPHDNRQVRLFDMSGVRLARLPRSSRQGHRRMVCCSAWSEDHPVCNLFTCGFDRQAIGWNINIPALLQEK
inactive: [1] 0.039 | [2] -0.06 | [3] 0.062 | [4] 0.079 | [5] 0.054

TMEM164 (UniProt Q5U3C3)
inactive: [1] -0.195 | [2] -0.047 | [3] 0.257 | [4] -0.22 | [5] 0.068

TXNL4B (UniProt Q9NX01)
active: [3] -0.537
inactive: [1] 0.1 | [2] 0.068 | [4] -0.102 | [5] -0.12

UQCR10 (UniProt Q9UDW1)
inactive: [1] -0.032 | [2] 0.036 | [3] 0.142 | [4] -0.131 | [5] -0.009

UBAP2L isoform 1 (UniProt Q14157)
inactive: [1] 0.038 | [2] 0.004 | [3] 0.059 | [4] 0.001 | [5] 0.011

TMEM179B (UniProt Q7Z7N9)
Chain of UniProt Q7Z7N9 (Q7Z7N9 whole entry, looked up): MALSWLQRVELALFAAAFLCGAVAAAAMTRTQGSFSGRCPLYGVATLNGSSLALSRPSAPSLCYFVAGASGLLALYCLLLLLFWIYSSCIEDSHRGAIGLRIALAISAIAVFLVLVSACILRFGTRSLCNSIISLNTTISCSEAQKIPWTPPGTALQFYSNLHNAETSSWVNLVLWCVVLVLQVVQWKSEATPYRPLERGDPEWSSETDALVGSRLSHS
inactive: [1] -0.065 | [2] 0.081 | [4] 0.005 | [5] -0.024

TTC26
inactive: [1] 0.06 | [3] 0.02 | [4] 0.198

TRAPPC11 (UniProt Q7Z392)
inactive: [1] 0.004 | [2] 0.117 | [3] 0.077 | [4] -0.031 | [5] 0.027

UBAP2L (UniProt F8W726)
inactive: [1] -0.05 | [4] 0.046

UFM1 (UniProt P61960)
Chain of UniProt P61960 (P61960 whole entry, looked up): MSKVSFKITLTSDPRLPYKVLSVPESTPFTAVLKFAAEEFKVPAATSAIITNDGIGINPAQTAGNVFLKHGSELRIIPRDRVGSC
inactive: [1] -0.019 | [2] 0.363 | [3] 0.049 | [4] -0.164 | [5] 0.083

TOM1L2 (UniProt Q6ZVM7)
Chain of UniProt Q6ZVM7 (Q6ZVM7 whole entry, looked up): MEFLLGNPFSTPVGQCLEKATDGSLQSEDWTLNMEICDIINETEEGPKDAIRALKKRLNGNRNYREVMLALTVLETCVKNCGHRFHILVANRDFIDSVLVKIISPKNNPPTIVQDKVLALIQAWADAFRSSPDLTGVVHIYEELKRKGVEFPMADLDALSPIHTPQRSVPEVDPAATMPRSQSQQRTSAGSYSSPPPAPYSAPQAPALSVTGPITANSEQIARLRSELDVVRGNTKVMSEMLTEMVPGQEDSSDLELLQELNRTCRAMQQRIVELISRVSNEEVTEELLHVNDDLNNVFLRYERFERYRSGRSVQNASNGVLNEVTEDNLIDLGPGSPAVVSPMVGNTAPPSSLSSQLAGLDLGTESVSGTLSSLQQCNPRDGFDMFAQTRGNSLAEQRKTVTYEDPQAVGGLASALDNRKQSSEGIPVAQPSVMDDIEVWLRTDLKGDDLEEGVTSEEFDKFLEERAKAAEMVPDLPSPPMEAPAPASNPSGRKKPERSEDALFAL
inactive: [2] 0.138 | [3] 0.101 | [5] -0.001

TMEM41A (UniProt Q96HV5)
Chain of UniProt Q96HV5 (Q96HV5 whole entry, looked up): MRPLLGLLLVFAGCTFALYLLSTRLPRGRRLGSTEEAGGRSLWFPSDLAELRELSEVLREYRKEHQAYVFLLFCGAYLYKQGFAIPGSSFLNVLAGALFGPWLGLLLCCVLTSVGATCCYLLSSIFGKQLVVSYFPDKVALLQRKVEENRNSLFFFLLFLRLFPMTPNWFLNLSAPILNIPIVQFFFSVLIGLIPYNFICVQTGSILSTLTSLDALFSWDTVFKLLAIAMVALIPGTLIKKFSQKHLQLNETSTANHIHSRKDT
inactive: [1] 0.01 | [3] 0.06 | [4] -0.08

XRCC1 (UniProt P18887)
inactive: [2] 0.091 | [4] 0.07 | [5] 0.062

VDAC1 (UniProt C9JI87)
inactive: [1] -0.132 | [2] -0.004 | [5] 0.137

WDR46, A0A0G2JJL1
inactive: [1] 0.129 | [3] -0.546 | [4] 0.303

UBE3B (UniProt Q7Z3V4)
inactive: [1] -0.081 | [2] -0.147 | [4] -0.214 | [5] 0.172

ULBP1 (UniProt Q9BZM6)
inactive: [2] 0.014 | [3] -0.001 | [4] -0.036 | [5] -0.038

TMEM268 isoform 3 (UniProt Q5VZI3)
inactive: [1] -0.008 | [2] 0 | [4] 0.151 | [5] 0.063

TOM1 (UniProt O60784)
inactive: [1] -0.077 | [4] 0.039

TXN2 (UniProt Q99757)
Chain of UniProt Q99757 (Q99757 whole entry, looked up): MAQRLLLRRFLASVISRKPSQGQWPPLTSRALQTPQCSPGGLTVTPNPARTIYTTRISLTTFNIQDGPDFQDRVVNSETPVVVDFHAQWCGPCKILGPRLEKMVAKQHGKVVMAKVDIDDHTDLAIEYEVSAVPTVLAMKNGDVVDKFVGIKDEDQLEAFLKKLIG
inactive: [1] 0.027 | [2] 0.144 | [3] 0.039 | [4] -0.079 | [5] -0.067

U2AF1L5 (UniProt P0DN76)
inactive: [1] -0.008 | [3] -0.075 | [4] 0.057

TXNRD1 isoform 7 (UniProt Q16881)
inactive: [1] 0.046 | [3] 0.138

TMEM223 (UniProt A0PJW6)
Chain of UniProt A0PJW6 (A0PJW6 whole entry, looked up): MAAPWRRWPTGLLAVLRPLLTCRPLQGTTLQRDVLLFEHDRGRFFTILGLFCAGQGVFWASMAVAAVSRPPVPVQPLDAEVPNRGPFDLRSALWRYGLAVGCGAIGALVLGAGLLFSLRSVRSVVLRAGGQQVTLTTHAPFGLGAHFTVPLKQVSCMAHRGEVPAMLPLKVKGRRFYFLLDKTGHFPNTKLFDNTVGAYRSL
inactive: [1] 0.069 | [2] -0.045 | [3] 0.118 | [4] 0.03 | [5] -0.024

TSPAN13 (UniProt O95857)
active: [3] 0.639
inactive: [1] -0.195 | [2] 0.023 | [4] 0.076 | [5] 0.018

TRIP10 isoform 2 (UniProt Q15642)
inactive: [1] -0.039 | [2] 0.085 | [3] 0.222 | [4] 0.03 | [5] -0.026

TTC33 (UniProt Q6PID6)
Chain of UniProt Q6PID6 (Q6PID6 whole entry, looked up): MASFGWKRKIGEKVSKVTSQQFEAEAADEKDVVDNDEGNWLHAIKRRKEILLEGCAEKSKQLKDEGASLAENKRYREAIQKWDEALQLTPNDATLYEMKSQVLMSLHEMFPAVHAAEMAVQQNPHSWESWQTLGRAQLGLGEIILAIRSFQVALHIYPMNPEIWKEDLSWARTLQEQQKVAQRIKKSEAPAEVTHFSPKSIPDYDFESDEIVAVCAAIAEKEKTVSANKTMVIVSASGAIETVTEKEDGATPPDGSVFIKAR
inactive: [1] -0.142 | [2] 0.018 | [3] 0.073 | [5] 0.019

WARS1 (UniProt G3V277)
inactive: [1] -0.075 | [3] 0.283 | [4] 0.076

UBE3D (UniProt Q7Z6J8)
Chain of UniProt Q7Z6J8 (Q7Z6J8 whole entry, looked up): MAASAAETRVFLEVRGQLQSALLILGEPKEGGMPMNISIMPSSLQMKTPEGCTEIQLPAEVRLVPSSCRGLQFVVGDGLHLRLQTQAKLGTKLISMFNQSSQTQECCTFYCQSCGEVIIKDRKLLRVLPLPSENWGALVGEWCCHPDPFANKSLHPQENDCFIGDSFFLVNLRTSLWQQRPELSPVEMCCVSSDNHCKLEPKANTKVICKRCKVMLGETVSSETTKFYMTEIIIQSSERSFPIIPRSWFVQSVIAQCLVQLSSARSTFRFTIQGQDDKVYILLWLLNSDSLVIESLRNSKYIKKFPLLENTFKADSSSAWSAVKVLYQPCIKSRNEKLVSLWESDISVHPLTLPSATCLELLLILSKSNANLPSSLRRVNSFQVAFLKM
inactive: [1] 0.034 | [2] 0.057 | [3] 0.001 | [4] -0.051 | [5] 0.009

TTI2 (UniProt Q6NXR4)
Chain of UniProt Q6NXR4 (Q6NXR4 whole entry, looked up): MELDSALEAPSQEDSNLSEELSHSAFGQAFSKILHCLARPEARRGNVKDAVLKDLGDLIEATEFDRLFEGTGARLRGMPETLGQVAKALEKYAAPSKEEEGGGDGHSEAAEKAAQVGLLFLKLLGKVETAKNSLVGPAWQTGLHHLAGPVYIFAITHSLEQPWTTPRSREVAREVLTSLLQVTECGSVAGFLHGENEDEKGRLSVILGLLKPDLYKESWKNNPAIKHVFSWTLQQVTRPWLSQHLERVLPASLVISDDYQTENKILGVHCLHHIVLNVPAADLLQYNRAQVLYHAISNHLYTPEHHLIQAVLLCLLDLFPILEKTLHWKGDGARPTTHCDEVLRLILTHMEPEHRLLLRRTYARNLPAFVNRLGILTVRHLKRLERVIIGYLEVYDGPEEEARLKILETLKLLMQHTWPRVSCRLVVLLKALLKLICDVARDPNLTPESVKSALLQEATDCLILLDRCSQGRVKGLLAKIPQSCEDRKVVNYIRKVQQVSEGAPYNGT
inactive: [1] 0.07 | [2] 0.027 | [3] 0.031 | [4] 0.028 | [5] 0.041

TRIM5 (UniProt Q9C035)
inactive: [2] 0.021 | [3] 0.023 | [4] 0.155 | [5] -0.004

TVP23C (UniProt Q96ET8)
inactive: [2] 0.048 | [3] 0.041 | [4] 0.029 | [5] 0.086

TSG101 (UniProt Q99816)
Chain of UniProt Q99816 (Q99816 whole entry, looked up): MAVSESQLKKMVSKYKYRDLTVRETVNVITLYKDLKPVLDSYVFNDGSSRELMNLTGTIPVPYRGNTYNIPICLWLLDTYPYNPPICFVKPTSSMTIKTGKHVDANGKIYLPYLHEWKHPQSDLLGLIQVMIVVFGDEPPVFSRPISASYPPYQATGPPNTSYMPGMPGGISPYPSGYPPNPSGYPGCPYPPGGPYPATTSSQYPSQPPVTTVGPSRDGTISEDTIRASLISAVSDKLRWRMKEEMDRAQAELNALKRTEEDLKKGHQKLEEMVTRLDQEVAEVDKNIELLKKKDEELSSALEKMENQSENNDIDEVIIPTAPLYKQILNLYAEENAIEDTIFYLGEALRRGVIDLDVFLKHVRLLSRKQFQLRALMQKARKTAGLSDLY
inactive: [1] 0 | [2] 0.032 | [3] 0.074 | [4] -0.015 | [5] -0.016

TSC2 (UniProt P49815)
inactive: [1] 0.062 | [2] 0.099 | [4] -0.044 | [5] 0.317

U2AF1 isoform 2 (UniProt Q01081)
Chain of UniProt Q01081 (Q01081 whole entry, looked up): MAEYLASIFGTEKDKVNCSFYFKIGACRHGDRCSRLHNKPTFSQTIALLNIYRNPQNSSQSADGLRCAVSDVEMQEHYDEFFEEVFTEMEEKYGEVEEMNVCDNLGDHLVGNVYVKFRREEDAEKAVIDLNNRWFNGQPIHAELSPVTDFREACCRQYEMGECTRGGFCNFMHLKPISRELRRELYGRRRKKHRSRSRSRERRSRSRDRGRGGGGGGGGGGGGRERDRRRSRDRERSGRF
inactive: [1] 0.021 | [2] 0.03 | [3] 0.11 | [4] -0.02 | [5] 0.035

UTP20 (UniProt O75691)
inactive: [4] 0.034

UBE2Q1 (UniProt Q7Z7E8)
inactive: [1] -0.041 | [2] 0.061 | [3] 0.053 | [4] -0.001 | [5] 0.062

WDR4 (UniProt P57081)
inactive: [1] -0.074 | [2] 0.048 | [3] -0.004 | [4] -0.025 | [5] -0.008

TRIQK (UniProt Q629K1)
Chain of UniProt Q629K1 (Q629K1 whole entry, looked up): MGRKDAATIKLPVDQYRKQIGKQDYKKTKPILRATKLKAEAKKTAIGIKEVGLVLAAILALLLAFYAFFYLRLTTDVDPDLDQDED
inactive: [1] 0.098 | [2] 0.028 | [4] -0.052 | [5] 0.048

TMEM104 (UniProt Q8NE00)
inactive: [2] 0.001 | [5] 0.24

TP53BP1 isoform 2 (UniProt Q12888)
inactive: [1] -0.025 | [2] -0.016 | [3] 0.025 | [4] 0.001 | [5] 0.032

Reference: the supplement of paper PMC10849652
